The test system of one assay is PC26. Description: qHTS profiling for inhibitors of Plasmodium falciparum proliferation (AID 504749). Also: potency is read from the fitted curve at half-maximal effect. The following applies: P. falciparum in erythrocytes, SYBR Green DNA, 72 h; series mostly up to 28.7 µM. The procedure, abridged: (§1)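 P. falciparum-infected erythrocytes (0.3% parasitemia, 2.5% hematocrit final) were exposed to compounds for 72 h at 37 C in 5% CO2, then lysed with SYBR Green buffer overnight at room temperature; parasite DNA fluorescence was normalized to artemisinin and DMSO controls.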

In a further assay the test system is PC49. The assay is described as above. The conditions noted are these: P. falciparum in erythrocytes, SYBR Green DNA, 72 h; series mostly up to 28.7 µM. The procedure, abridged:
as §1

The next assay has as its system SC27B. The assay is described as above. The conditions noted are these: P. falciparum in erythrocytes, SYBR Green DNA, 72 h; series mostly up to 28.7 µM. The procedure, abridged: as §1
The next assay concerns TAB109. The description is as above. The conditions noted are these: P. falciparum in erythrocytes, SYBR Green DNA, 72 h; series mostly up to 28.7 µM. The procedure, abridged: as §1
A further assay has as its system TAB113. Described as above. The conditions noted are these: P. falciparum in erythrocytes, SYBR Green DNA, 72 h; series mostly up to 28.7 µM. The procedure, abridged: as §1
The subject of the next assay is TAB165. Described as above. The following applies: P. falciparum in erythrocytes, SYBR Green DNA, 72 h; series mostly up to 28.7 µM. The procedure, abridged: as §1
A further assay concerns CRL-7250. Description: Cytotoxic Profiling of Annotated Libraries Using Quantitative High-Throughput Screening (AID 1296008). As to max response: % is scaled to controls: 0 for no effect and ±100 for the full control effect. The following applies: Five cell lines viability, CellTiter-Glo ATP luminescence, 48-72 h; hits give low values. The gist of the method:
(§2)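 Compounds were pin-transferred onto cells and incubated 48 or 72 hr at 37 degree Celsius, 95% humidity. CellTiter-Glo was added, plates sat 10 min at room temperature, then ATP-coupled luminescence was imaged as the viability read-out.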
On the technique in general: In ATP-based viability assays light output follows the ATP content of the culture.

A further assay deals with HEK293. The description is as above. The conditions noted are these: Five cell lines viability, CellTiter-Glo ATP luminescence, 48-72 h; hits give low values. The procedure, abridged:
as §2

Assay [1] deals with HaCat. The description is as above. The following applies: Five cell lines viability, CellTiter-Glo ATP luminescence, 48-72 h; hits give low values. The gist of the method:
as §2

For another assay, the system named is KB-3-1. The description is as above. The following applies: Five cell lines viability, CellTiter-Glo ATP luminescence, 48-72 h, hits give low values. The procedure, abridged:
as §2

The subject of assay [2] is NIH3T3. The description is as above. The following applies: Five cell lines viability, CellTiter-Glo ATP luminescence, 48-72 h; hits give low values. The procedure, abridged:
as §2

Assay [3] has as its system HACAT. Description: qHTS assay to identify novel small-molecules to repurpose for Merkel cell carcinoma treatment (AID 1296009). The following applies: MCC and control cell lines, CellTiter-Glo viability, 72 h; at 44.8 µM (top of the series) unless noted. The procedure, abridged: (§3)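 Cells exposed to NPC (8-point) and MIPE (11-point) compound dilutions for 72 hr at 37 degree celsius; viability read by CellTiter-Glo luminescence, normalized to no-cell and DMSO in-plate controls.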

In the next assay the test system is MCC-13. Described as above. The following applies: MCC and control cell lines, CellTiter-Glo viability, 72 h; series mostly up to 46 µM. The gist of the method:
as §3

In another assay the test system is MCC-26. Described as above. The conditions noted are these: MCC and control cell lines, CellTiter-Glo viability, 72 h; series mostly up to 46 µM. The procedure, abridged:
as §3

A further assay deals with MKL-1. The assay is described as above. The conditions noted are these: MCC and control cell lines, CellTiter-Glo viability, 72 h; series mostly up to 46 µM. The procedure, abridged:
as §3

The next assay concerns MKL-2. The assay is described as above. The following applies: MCC and control cell lines, CellTiter-Glo viability, 72 h; series mostly up to 46 µM. The gist of the method:
as §3

A further assay relates to UISO. The description is as above. The conditions noted are these: MCC and control cell lines, CellTiter-Glo viability, 72 h; series mostly up to 46 µM. The gist of the method:
as §3

In another assay the test system is W2. The assay is described as follows: qHTS profiling for inhibitors of Plasmodium falciparum proliferation (AID 504749). Also: potency is read from the fitted curve at half-maximal effect. The following applies: P. falciparum in erythrocytes, SYBR Green DNA, 72 h; series mostly up to 28.7 µM. The procedure, abridged: as §1
In assay [4] the test system is NIH3T3. Description: qHTS assay to identify novel small-molecules to repurpose for Merkel cell carcinoma treatment (AID 1296009). The conditions noted are these: MCC and control cell lines, CellTiter-Glo viability, 72 h; at 44.8 µM (top of the series) unless noted. The procedure, abridged:
as §3
On the technique in general: qHTS replaces the single test concentration by a dilution series.

Results filed as inconclusive are left out. Values without a mark were called inactive. Calls of active or inactive are those of the source. Calls follow the shape of the dose curve; as a rule, active = well fitted inhibition curve with a large enough effect; inconclusive = small, poorly fitted or top-dose-only effect; inactive = flat fitted curve, though single readings scatter.
Also: nearly all actives have a fitted effect of over 60% in size.

For the compound `CC[N+](CC)(CC(=O)Nc1c(C)cccc1C)Cc1ccccc1`, the Potency result with PC26, in the assay on PC49, with SC27B, in the assay on TAB109, in the assay on TAB113 and with TAB165 was “inactive” in each case. Besides, the max response was -0.938% in the assay on CRL-7250, 3.4% with HEK293, -3.17% in the assay on KB-3-1 and 1.97% with NIH3T3 [2]. Also, the result in the assay on HaCat [1], with HACAT [3], in the assay on MCC-13, with MCC-26, in the assay with MKL-1 and in the assay on MKL-2 was inactive. Also, the compound was classed as inactive in the assay on UISO.

Regarding `CCCCCCCC(=O)OCC(COC(=O)CCCCCCC)OC(=O)CCCCCCC`, the Potency entry with PC26, with PC49, in the assay with SC27B, with TAB109, in the assay with TAB113 and with TAB165 was “inactive” each time. Further, the max response in the assay with CRL-7250 was -3.96%; with HEK293, 1.52%; in the assay with KB-3-1 it was -1.81%; in the assay with NIH3T3 [2], 4.46%. Also, the outcome in the assay on HaCat [1], in the assay with HACAT [3], with MCC-13, with MCC-26, with MKL-1 and in the assay on MKL-2 was inactive. Further, the compound was called inactive in the assay with UISO.

For `COCC(=O)Nc1c(I)c(C(=O)NCC(O)CO)c(I)c(C(=O)N(C)CC(O)CO)c1I` (configuration not stated), the max response was -2.09% in the assay on CRL-7250, -5.16% in the assay with HEK293, 11.7% with KB-3-1 and 1.05% with NIH3T3 [2]. In addition, the call in the assay with HaCat [1], in the assay on HACAT [3], in the assay with MCC-13, in the assay with MCC-26, with MKL-1 and in the assay with MKL-2 was inactive. Besides, the compound was called inactive with UISO.

For `Cc1ccc2c(c1)c1c3n2CCNC3CCC1` (configuration not stated), the max response with CRL-7250 is -2.33%; in the assay on HEK293, -1.48%; in the assay with KB-3-1, -0.231%; in the assay with NIH3T3 [2], -0.828%. Besides, the call in the assay on HaCat [1], in the assay with HACAT [3], in the assay on MCC-13, in the assay on MCC-26, in the assay on MKL-1 and in the assay on MKL-2 was inactive. For the same compound, the compound was called inactive with UISO.

For the compound `COc1ccccc1OC(=O)Oc1ccccc1OC`, the Potency result in the assay on PC26, with PC49, in the assay with SC27B, in the assay on TAB109, in the assay on TAB113 and in the assay with TAB165 was “inactive” in each case. For the same compound, the Potency entry with W2 is “inactive”. Further, the result with CRL-7250, in the assay with HaCat [1], in the assay on HACAT [3], with MCC-13, in the assay with MCC-26 and with MKL-1 was inactive. In addition, the outcome with MKL-2 and in the assay with UISO was inactive. For the same compound, the figures for the max response in the assay with HEK293, in the assay with KB-3-1 and in the assay with NIH3T3 [2] were -4.48%, -6.45% and 0.277%, respectively.

Take `O=C(O)CCCCC1CCSS1` (configuration not stated): the Potency result in the assay on PC26, in the assay on PC49, in the assay on SC27B, with TAB109, in the assay on TAB113 and with TAB165 was “inactive” each time. The Potency result in the assay with W2 is “inactive”. For the same compound, the max response with CRL-7250 was -4.66%; in the assay on HEK293, 0.811%; with KB-3-1, 3.98%; with NIH3T3 [2], 1.45%. For the same compound, the call in the assay on HaCat [1], in the assay on HACAT [3], in the assay with MCC-13, with MCC-26, in the assay with MKL-1 and in the assay on MKL-2 was inactive. Besides, the result with UISO was inactive.

Turning to `CCCCOC(=O)c1ccc(N)cc1`, the Potency entry in the assay with PC26, in the assay on PC49, in the assay on SC27B, with TAB109, with TAB113 and with TAB165 was “inactive” in each case. In addition, the compound was called inactive with CRL-7250, with HaCat [1], in the assay with HACAT [3], in the assay on MCC-13, in the assay on MCC-26 and in the assay with MKL-1. Besides, the result in the assay with MKL-2 and with UISO was inactive. Further, the figures for the max response in the assay on HEK293, in the assay with KB-3-1 and with NIH3T3 [2] were 4.63%, 0.229% and -6.66%, respectively.

For the compound `CC(CN(C)C)C(C)(O)Cc1ccc(Cl)cc1` (configuration not stated), in the assay with W2, the Potency is 2390 nM (active). The compound was classed as inactive in the assay on CRL-7250, in the assay with HaCat [1], with NIH3T3 [2], in the assay with HACAT [3], in the assay with MCC-13 and in the assay on MCC-26. In addition, the call in the assay with MKL-1, in the assay on MKL-2, in the assay with NIH3T3 [4] and in the assay on UISO was inactive. The results for the max response with HEK293 and with KB-3-1 were 3.34% and 6.05%, respectively.

(Values after PubChem BioAssay (NCATS).)
